In all, about 69,000 compounds went through this assay and about 8,600 (12%) showed an effect of 50% or more. The list comes from a sample in which strong results are over-represented; it also holds similar structures and randomly drawn compounds.
Test system: Plasmodium berghei
Experiment: Screen against P. berghei liver stage (PbLuc), transformed with Luciferase, at 10uM
Format: functional, HepG2
Conditions: tested at 10 uM

Structure (SMILES)	INHIBITION
Cc1ccc(C(=O)N2CCC(Oc3ccccc3)CC2)c(=O)[nH]1	29.4%
O=C(CC1CC1)N1C[C@@H]2CN(c3ccccc3)C(=O)[C@@H]2C1	-15.9%
O=c1[nH]ncc(NCCOc2ccc3c(c2)CCC3)c1Cl	77.1%
O=C(C1CCOC1)N1CCC2(CC1)Cc1ccccc1CNC2=O (stereo unspecified)	2.26%
COc1ccc(OC)c(C(O)CNC(=O)Nc2ccc(F)cc2F)c1 (stereo unspecified)	-27%
CC(C)c1nc(-c2cc(C(=O)NCCN(C)C)c3ccccn23)cs1	-2.41%
Cc1cc(NC(=O)CNCc2csc(-c3cnccn3)n2)ccc1Cl	52.2%
Cc1cc(NCCCC(F)(F)F)n2nc(C)cc2n1	42.3%
Cc1cc2nc(C(C)C)cc(NC(C)c3nncn3C)n2n1 (stereo unspecified)	47.6%
N#Cc1cccc(CN2CCCC2Cn2cccn2)c1 (stereo unspecified)	-11.4%
O=S(=O)(Cc1ccccc1F)N1CCCC1c1nnc2n1CCCCC2 (stereo unspecified)	20.1%
COCCNC(=O)c1ccccc1-n1cc(CN)cn1	17.1%
CCCNCc1cn(C)nc1-c1cccnc1	2.74%
CN1CCO[C@@H]2CN(S(=O)(=O)c3ccccc3F)CC[C@@H]2C1	21.7%
CN1CCN(c2ccccc2CNC(=O)Cc2ccccc2F)CC1	14.3%
O=C(c1ccncc1)N1CCC(c2nc(O)cc(-c3ccncc3)n2)C1 (stereo unspecified)	48.3%
CCS(=O)(=O)N1CCc2ccc(NC(=O)Nc3cccc(C)c3)cc21	85%
CC(=O)NC1CCCN(C(=O)NCCOc2ccc3c(c2)OCO3)C1 (stereo unspecified)	15.6%
Cc1noc(C(C)C)c1C(=O)NCC(c1cccs1)N(C)C (stereo unspecified)	2.3%
Cc1nccn1-c1cccc(C2CCCN2)n1 (stereo unspecified)	-2.09%
O=C(CC1CC1)N1CCn2cc(Cn3cccn3)nc2C1	42.7%
Cc1cc(Cl)ccc1S(=O)(=O)NCC(C)N1CCN(C)CC1 (stereo unspecified)	68.3%
Cn1cc(CN2CCC[C@]3(C[C@@H](Oc4ccccn4)CO3)C2)cn1	15.6%

Structure (SMILES)	INHIBITION
CN(CCO)C1CCN(c2ncc3c(n2)CCN3c2ccccc2)CC1	22.3%
CCCc1nc(C(=O)NC(COC)c2ccnn2C)cs1 (stereo unspecified)	16.3%
O=C(C[S+]([O-])Cc1c(Cl)cccc1Cl)N1CCc2sccc2C1 (stereo unspecified)	50.5%
O=C(N1CCCC1)N1CCN(CC2CC2)c2ncccc2C1	20.5%
c1csc(-c2noc(CCCN3CCCC3Cn3cccn3)n2)c1 (stereo unspecified)	39.8%
Cc1ccc2nc(CNCCCOc3ccccc3)cc(O)c2c1 [UCSF924]	75.7%
CCn1cnnc1CNC(=O)NC(C)C(C)C (stereo unspecified)	10%
Cn1cnc2c1C(COCc1ccccc1)N(Cc1ccncc1)CC2 (stereo unspecified)	15.9%
O=C(CN1CCCCCC1)NCc1ccc2[nH]c(=O)[nH]c2c1	-20.1%
Cc1nc(CN2CCN(CC3CCOC3)Cc3cccnc32)cs1 (stereo unspecified)	41%
Cn1ccnc1-c1ccc(NCC2COc3ccccc3O2)nn1 (stereo unspecified)	-9.17%
Cc1ccc2nc(CN3CCC(O)(CN4CCCC4)CC3)cc(O)c2c1	69.3%
Cc1cc(C)c2c(NCC3(O)CCCCC3)ncnc2n1	36.6%
CCN1CC2(CC1=O)CN(C(=O)c1cccs1)CCN(C(=O)N(C)C)C2 (stereo unspecified)	71%
Cc1ccn(-c2ccc(N3CCCN(Cc4ccccc4)CC3)nn2)n1	6.39%
Cc1ccc(N2CCN(C(=O)COc3nccc(C)n3)CC2)nn1	50.5%
Cc1nnc(CN(C)CC2CCCN2c2cccnn2)o1 (stereo unspecified)	19.5%
COc1cc(C)sc1C(=O)N1CC(c2cccnc2)C1	56.8%
Cc1noc(-c2ccnc(N3CCC(N4CCCC4)CC3)c2)n1	48.5%
Cc1noc(-c2ccc(N3CCCC(C(=O)N4CCSCC4)C3)nc2)n1 (stereo unspecified)	28.8%
CCN(c1ccc(C(=O)N2CCCCCC2)cc1)S(=O)(=O)CC	3.77%
CC(C)C(=O)N1CCN(Cc2csc(-c3ccccn3)n2)CC1	47.4%
CCC(C)NC(=O)Nc1ccc(CN2CCOC2=O)cc1 (stereo unspecified)	29%

Structure (SMILES)	INHIBITION
CCOCc1ccccc1NC(=O)NCC(C)(O)c1cc(C)oc1C (stereo unspecified)	85.5%
CCc1ccc(S(=O)(=O)N2CCCC(c3ncc[nH]3)C2)s1 (stereo unspecified)	81.2%
CSc1ccc(-n2nnc(C(=O)O)c2-c2ccccn2)cc1	36.2%
CCN(C)C(=O)NCC1(CN2CCOCC2)CCCCC1	5.76%
CC(NC(=O)COCC(F)(F)F)c1nnc2n1CCCCC2 (stereo unspecified)	-27.8%
CC(C)c1noc(CS(=O)(=O)CC(=O)NCc2ccccc2)n1	10.6%
CCOCC(=O)N1CSCC1C(=O)N(C)Cc1ccco1 (stereo unspecified)	17.5%
O=C(COCC1CC1)N1CCSCC1	64.9%
O=C(c1cccs1)N1CCc2ncnc(C3CCOC3)c2CC1 (stereo unspecified)	53.2%
COc1cc2c(cc1OC)CN(C(=O)NCC1CCCO1)CC2 (stereo unspecified)	18.9%
CNC(=O)C1(C)CN(S(=O)(=O)c2cccc(OC)c2)CCO1 (stereo unspecified)	11.175%
CCc1nc(CN2CCOC(Cn3nc(C)cc3C)C2)no1 (stereo unspecified)	-0.219%
CCCN1CCC(Cc2noc(-c3ncccc3C)n2)CC1	12.9%
Cc1nc(C)n(CC2CCCN2CC(=O)Nc2ccncc2)n1 (stereo unspecified)	25.4%
Cc1cc(F)ccc1CNCCn1cccn1	30.1%
CCC(=O)Nc1ccc(C(C)Nc2nc3c(cnn3C)c(=O)[nH]2)cc1 (stereo unspecified)	28.7%
CC(C)c1nccn1-c1cccc(C2CCCN(S(=O)(=O)N(C)C)C2)n1 (stereo unspecified)	50.1%
O=C(Nc1ccccc1)C1=NOC2(CCCN(C(=O)N3CCCC3)C2)C1 (stereo unspecified)	-8.28%
CN1C(=O)CC(c2cnn(C)c2)C12CCN(CC1CCOCC1)CC2 (stereo unspecified)	-9.74%
CCn1cc(C(=O)Nc2ccccc2C(=O)OC)cn1	21.5%
CSCCCN1CCCC1c1noc(C(C)C)n1 (stereo unspecified)	1.18%
CCN(C(=O)Nc1nncs1)C(C)c1cccc(OC)c1 (stereo unspecified)	-5.22%
CN(Cc1ccccc1NCc1cccnc1)C(=O)c1cccs1	49.3%

Structure (SMILES)	INHIBITION
O=C(c1cccc(CNCC=Cc2ccccc2)c1)N1CCCC1	58.5%
CCOCC1CC2(CCN(C(=O)c3ncccn3)CC2)CO1 (stereo unspecified)	33.4%
CCCC(=O)Nc1cnn(CC(=O)Nc2ccc(SC)cc2)c1	14.3%
CN1CC(=O)N(c2cnn(C)c2)CC12CCN(C(=O)c1ccsc1)C2 (stereo unspecified)	51.7%
CN(C)C(CNC(=O)NCCS(C)(=O)=O)c1ccco1 (stereo unspecified)	-18.3%
CCCc1nc(C)c(C(=O)NCCN2CCOCC2)s1	-65.3%
CCN1CCN(C2CCN(Cc3nc(CCOC)no3)CC2)C1=O	19.4%
Cc1c(C(=O)NC(C)C)nnn1-c1cccc(C(F)(F)F)c1	15.2%
COc1ncc(-c2cc(-c3ccn(C)c3)nc(N)c2C#N)cn1	29.4%
COc1cc(C)nc(N2CCN(C(=O)CN(C)C3CC3)CC2)n1	-3.18%
OCC1N(Cc2ccc(F)cc2)C2CCC1(O)CC2 (stereo unspecified)	39.6%
Cc1ccc(-c2nnc([C@H]3CCN(C4CCC4)C3)o2)cc1	4.07%
CC1CCCN1Cc1ccccc1-c1nc(C(C)(C)C)cc(=O)[nH]1 (stereo unspecified)	9%
NC(=O)CS(=O)(=O)Cc1cc(Cl)c2c(c1)OCCCO2	-125%
Cc1ccc(OCCSCCn2nc3ccccn3c2=O)cc1	22%
CC(c1nc(C2CC2)no1)N1CCN(CCc2ccncc2)CC1 (stereo unspecified)	-45.9%
CCC(C)N(C)S(=O)(=O)c1ccc(CCNC(C)=O)s1 (stereo unspecified)	13.7%
CCNc1cc2c(nn1)CCN(C(=O)c1nccnc1N)C2	23.5%
CC1CCC2(CC1)Nc1ccccc1CO2 (stereo unspecified)	29.7%
COc1cccc(C(=O)N2CCN(C(=O)CCn3ccnc3)CC2)c1	55%
COCCN(Cc1sccc1C)c1nc(C)nc2sccc12	14.6%
CCc1ccccc1Nc1noc2c1CN(C(=O)CCOC)CC2	-5.71%
CN(C)CCN1CC[C@@H]2O[C@@H](COCC(=O)N3CCCC3)CC[C@@H]21	29%

Structure (SMILES)	INHIBITION
CCCn1ncc(CN2C[C@@H]3CCCN3C[C@H]2CCSC)c1C	37.6%
Cn1cnc2c1CCN(CC(O)c1ccc(S(C)(=O)=O)cc1)C2 (stereo unspecified)	57.6%
O=S(=O)(Cc1ccc(F)c(Cl)c1)NCCOc1cccnc1	-11.4%
CN1CCOCC12CCN(Cc1nccs1)CC2	0.804%
Cc1occc1C(=O)N1CCCC(C2=Nc3ccccc3S(=O)(=O)N2)C1 (stereo unspecified)	-7.679%
Cc1nc(Cc2ccc(F)cc2)cc(C2COCCN2)n1 (stereo unspecified)	35.305%
CC(C)C1SCC(=O)Nc2c1cnn2-c1ccc(F)cc1 (stereo unspecified)	8.99%
CCNc1ncc(C(=O)NCCc2ccc(C)c(C)c2)cn1	-4.21%
Cc1ccccc1C(=O)N1CCOC(c2ncc(CN(C)C)[nH]2)C1 (stereo unspecified)	-10.4%
CN(C)C(=O)[C@@H]1CCO[C@@H]2CCN(c3ncccn3)C[C@@H]21	8.85%
C=Cn1ncc(CN2C[C@@H]3CCCN3C[C@H]2CCSC)c1C	30.1%
CN1CCC(NC(=O)NCc2csc(Br)c2)CC1	45.9%
Cc1cc(F)ccc1N1CCC(N2C[C@@H](C)[C@@](C)(O)C2)CC1	54.4%
CS(=O)(=O)c1ccccc1N[C@@H]1c2ccccc2C[C@@H]1O	67.5%
CN(C[C@@H]1CCC[C@@H]2CN(c3ncccn3)C[C@@H]21)C1CC1	38.3%
CC(C)CC(C)NCc1cccnc1N1CCN(c2ccccn2)CC1 (stereo unspecified)	9.56%
c1coc(CN2CCC3(CC2)COC(COCC2CCOCC2)C3)c1 (stereo unspecified)	6.27%
O=C(Cc1n[nH]c2ccccc12)N1CCC(Nc2cccnn2)CC1	49.3%
CCC(C)N(Cc1cccnc1)C(=O)c1ncccc1O (stereo unspecified)	39.9%

From ChEMBL document CHEMBL4513216, “Probing the Open Global Health Chemical Diversity Library for Multistage-Active Starting Points for Next-Generation Antimalarials” (ACS Infect Dis, 2020)
